High-throughput results: PubChem BioAssay, several laboratories
HDAC3 inh: HDAC3 deacetylase inhibitors, primary screen, biochemical, fluorescence, cell-free homogeneous | Histone deacetylase 3 (Homo sapiens), O15379 | recombinant HDAC3, fluorogenic peptide/trypsin coupled | AID 2718, 2010 | 320,000 tested, 0.15% active | inhibition, % at 8.3 µM; in the data active = inhibition above about 26%, passing the limit was not always enough; inconclusive = no clear call, values can overlap the other calls
NPR1 activator: GC-A stimulated cGMP production enhancers – HEK293 GC-A cells, cGMP TR-FRET, EC30 ANP, primary screen. Atrial natriuretic peptide receptor 1 (Homo sapiens), P16066. 0% at EC30 ANP, 100% saturating ANP. activation, % at 10 µM. 370,000 tested, 0.14% active; in the data active = activation above about 40%
Target sequence (P16066 whole entry, looked up): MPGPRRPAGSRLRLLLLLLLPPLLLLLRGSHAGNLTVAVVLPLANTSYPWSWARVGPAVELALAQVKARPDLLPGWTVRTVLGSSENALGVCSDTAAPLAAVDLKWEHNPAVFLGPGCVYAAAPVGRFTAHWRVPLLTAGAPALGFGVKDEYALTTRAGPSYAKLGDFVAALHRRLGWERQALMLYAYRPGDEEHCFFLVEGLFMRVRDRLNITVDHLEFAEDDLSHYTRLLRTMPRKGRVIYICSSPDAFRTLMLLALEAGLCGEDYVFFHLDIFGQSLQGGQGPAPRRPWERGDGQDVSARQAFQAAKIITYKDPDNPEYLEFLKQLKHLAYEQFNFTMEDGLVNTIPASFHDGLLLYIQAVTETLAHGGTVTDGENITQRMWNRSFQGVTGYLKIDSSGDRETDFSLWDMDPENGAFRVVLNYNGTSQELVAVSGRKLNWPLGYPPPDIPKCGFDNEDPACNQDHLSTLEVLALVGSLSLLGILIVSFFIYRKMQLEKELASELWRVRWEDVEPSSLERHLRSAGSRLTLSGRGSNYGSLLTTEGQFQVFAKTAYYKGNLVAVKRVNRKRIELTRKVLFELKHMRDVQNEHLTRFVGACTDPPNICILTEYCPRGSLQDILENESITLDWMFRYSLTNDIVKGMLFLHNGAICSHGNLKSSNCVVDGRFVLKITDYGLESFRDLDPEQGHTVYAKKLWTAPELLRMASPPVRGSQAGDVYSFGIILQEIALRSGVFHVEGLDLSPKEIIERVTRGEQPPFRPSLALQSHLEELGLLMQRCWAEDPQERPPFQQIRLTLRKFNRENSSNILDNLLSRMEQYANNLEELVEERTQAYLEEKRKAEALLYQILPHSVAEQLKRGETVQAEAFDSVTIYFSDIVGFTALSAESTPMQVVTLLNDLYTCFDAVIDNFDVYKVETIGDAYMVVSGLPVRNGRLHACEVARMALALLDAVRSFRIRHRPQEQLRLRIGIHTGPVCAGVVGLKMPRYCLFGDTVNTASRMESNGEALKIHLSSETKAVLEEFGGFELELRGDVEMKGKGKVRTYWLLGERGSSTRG
GC-B act: human GC-B receptor activators, primary screen, HEK293 GC-B cells, cGMP TR-FRET, EC30 CNP; 0% at EC30 CNP, 100% saturating CNP; AID 1920062, 2024; activation, % at 10 µM; 370,000 tested, 0.11% active;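 active = activation at 10 µM reaching about 35% in either raw or pattern-adjusted values, limit read from the data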
ALR inh: inhibitors of human ALR sulfhydryl oxidase, primary screen, biochemical, H2O2 detection, HRP-luminol luminescence, single point | purified ALR, DTT oxidation | inhibition, % (concentration not given with the values) | 290,000 tested, 3.8% active | AID 485317, 2010;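 active = mean replicate inhibition above about 79%, with every replicate also reaching it, limit read from the data; inconclusive = only one of the two criteria met; inactive = mean below limit and not every replicate reaching it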
An asterisk follows results filed as active; ? = inconclusive; . = not tested or not shown; ! = a repeat was not active. This excerpt belongs to a sample that is enriched for hits.

SMILES	HDAC3 inh	NPR1 activator	GC-B act	ALR inh
Cc1cccc(-c2nc(CS(=O)CC(=O)NC3CCCC3)c(C)o2)c1 (stereo not given)	.	0.8	-6.2	.
COC(=O)c1ccc(CSc2n[nH]c(=S)s2)o1	4.1	4.0	1.7	91.8*
CCOC(=O)c1sc(=S)n(C)c1N	0.6	0.6	-1.4	98.9*
CC(C)(C)CC(C)(C)c1ccc(OCCOCC[N+](C)(C)Cc2ccccc2)cc1	39.9*	-1.4	-2.7	0.3
O=C1Nc2ccccc2N(O)N1c1cc(-c2ccccc2Cl)no1	5.0	-3.8	2.3	19.9
Cn1c(=O)[nH]c(=O)c2c1nc(SCC(=O)O)n2CCc1ccccc1	36.8*	-0.7	6.8	4.5
C[C@H]1COc2cc(Br)ccc2S(=O)(=O)N1Cc1cn(Cc2ccco2)nn1	.	-2.4	-0.7	.
Cc1ccc(NC(=S)NNC(=O)c2cn(C)nc2C)cc1	-2.6	1.8	0.4	96.7*
COc1ncccc1-c1ccc2nncn2c1	.	0.2	0.8	.
CCN(CC)CCn1c(=S)[nH]c2cc3c(cc2c1=O)OCO3	13.0	-0.4	-5.8	69.0
Cn1c(CO)nc2cc(N)ccc21	-5.0	0.0	2.2	79.6*
COc1ccccc1NC(=O)CSc1nc2nc(C)cc(C)c2c(=O)[nH]1	-1.1	1.1	0.7	90.6*
CC(C)(/C=N/NC(=O)CSCc1ccccc1Cl)CCC#N	-1.3	-0.7	0.4	98.0*
COc1ccc(OC)c(NC(=O)COc2cc(O)c3c(c2)OC(C)(C)CC3=O)c1	.	1.3	-2.2	.
CCn1c(-c2csc3c2CCCC3)n[nH]c1=S	-1.1	0.9	2.7	90.9*
CC(C)Cn1c(-c2cccc(S(=O)(=O)N3CCOCC3)c2)n[nH]c1=S	0.9	3.7	0.3	86.5*
Nc1nc(C2CCOCC2)cs1	-6.9	-1.2	4.6	2.4
O=c1c2ccccc2cnn1Cc1n[nH]c(=S)n1-c1ccccc1Cl	3.3	-0.3	7.2	83.9*
Cc1ccc(C(=O)NC2CC(C)(C)NC(C)(C)C2)cc1C	6.5	2.7	1.9	98.7*
CC(=O)NC1=C(N(C)C2CCS(=O)(=O)C2)C(=O)c2ccccc2C1=O (stereo not given)	-1.2	-3.0	0.0	7.5
O=C(Nc1cccnc1)c1ccc2ccccc2c1O	-19.6	3.3	3.9	91.4*
COc1cccc(C(C)(O)c2nc(/C=C/c3ccccc3)cs2)c1 (stereo not given)	.	4.4	-2.0	.
CCc1nc(Nc2ccccc2)c2oc3ccccc3c2n1	-1.9	20.5	15.4	-11.2
CCOC(=O)C1=C(C)NC2=C(C(=O)CC(C)(C)C2)C1c1ccc(O)c(OCC)c1 (stereo not given)	2.4	-3.9	-0.9	0.0
Oc1[nH]c2ccccc2c1C1=NCCCCC1	-2.7	-2.1	0.7	93.0*
SMILES	HDAC3 inh	NPR1 activator	GC-B act	ALR inh
Cc1ccc2[nH]cc(CCNC(=O)c3ccco3)c2c1	3.3	-0.3	-2.6	57.2
O=C1c2ccccc2NC2(CCCCC2)N1c1ccc(O)cc1	2.2	0.7	-1.6	99.0*
COc1ccccc1CNC(=O)[C@@H](NC(=O)C1CCN(C(=O)[C@@H]2CCCN2)CC1)C(C)C	-0.8	2.2	0.1	-6.3
Cc1cccn2cc(CSc3ccccc3N)nc12	-7.8	-2.1	-0.1	81.4*
c1ccc(-n2nnc(-c3nccs3)n2)cc1	-3.9	0.3	1.3	94.5*
COc1ccc(NC(=O)CS(=O)(=O)Cc2nc(-c3ccc(C)cc3)oc2C)cc1	-2.0	-1.7	5.4	-2.0
O=C(Nc1ccc(N2CCCC2)cc1)C(Cl)c1ccccc1 (stereo not given)	3.7	.	.	97.8*
CSc1nsc(SCC(=O)Nc2ccccn2)n1	2.2	1.8	-5.5	-5.3
N#CC1(NC(=O)COC(=O)c2ccccc2SCC(=O)N2CCCC2)CCCCC1	4.9	1.6	-4.0	4.5
Cc1ccc(N2CCN(C(=O)N3CCCC3)CC2)cc1C	-0.5	-1.8	-1.1	95.8*
OCc1ccccc1-c1cnc2cccnn12	.	-1.3	3.0	.
Fc1cccc(Cn2ccc3ccc(-c4ccc5ccn(Cc6ccccc6)c5c4)cc32)c1	.	-3.0	2.7	.
Cc1ccc(NC(=O)CCCNC(=O)c2ccc(Cl)cc2)nc1	6.8	-2.1	-1.5	-4.0
COc1ccc(NC(=O)CC2C(=O)Nc3ccccc3N2CC(=O)N2CCCC2)cc1 (stereo not given)	1.2	1.5	2.9	98.0*
O=C(Nc1ccc(N2CCOCC2)cc1)c1cnsn1	.	-1.9	-1.1	.
COc1ccc(S(=O)(=O)Cc2ccc(C(=O)N3CCN(c4ccccc4)CC3)o2)cc1	0.2	-1.5	-0.2	88.5*
Cc1ccc(NC(=S)NNC(=S)Nc2ccc(C)cc2)cc1	.	1.8	0.7	.
CC[n+]1c(/C=C(\C)OC)sc2ccccc21	.	-1.8	3.0	.
C[N+](C)(CCOc1ccccc1)Cc1ccccc1 (tested in a mixture with another compound)	-1.5	5.9	-0.9	17.5
COc1ccc(S(=O)(=O)Nc2ccc3c(c2)OCCO3)cc1OC	-0.2	-3.1	-0.9	-9.2
Cc1cccc(-n2c(O)c(C=Nc3ccccc3O)c3ccccc3c2=O)n1	4.1	1.5	3.6	98.5*
Nc1nc(NCc2ccccc2)nc(NCc2ccccc2)c1[N+](=O)[O-]	-4.4	5.3	6.9	0.9
O=C1NC(=O)/C(=C\c2ccc(O)cc2O)S1	?	-1.4	-4.5	99.0*
CC(=O)Nc1ccc(-n2cc(-c3ccccc3)[nH]c2=S)cc1	6.1	-3.0	-2.0	99.2*
C/C(=C\c1ccccc1)C(=O)Nc1cc(C)on1	2.5	-1.0	-0.2	3.7
SMILES	HDAC3 inh	NPR1 activator	GC-B act	ALR inh
O=C(CSc1nc2ccccc2s1)NNC(=O)Nc1ccc(Cl)c(Cl)c1	15.8	-0.8	-3.9	-11.6
CCN(C)C1CN(Cc2cn(Cc3cccc(C(F)(F)F)c3)nn2)S(=O)(=O)C1 (stereo not given)	.	3.8	0.5	.
COc1cccc2sc(Nc3nnc(-c4ccccc4Cl)o3)nc12	-2.5	0.8	-1.6	86.3*
CCOc1ccc(C2C(C(=O)c3ccc(C)o3)=C(O)C(=O)N2c2cc(C)on2)cc1OC (stereo not given)	-1.7	10.6	4.6	3.3
Cc1oc(-c2ccccc2F)nc1CN1CCC(C(=O)NC2CC2)CC1	-9.0	3.8	-0.4	7.0
O=C(N/N=C/c1ccc(N2CCOCC2)s1)c1ccccc1Cl	3.5	-2.9	-4.1	87.6*
